Records with an inconclusive call do not appear. Active and inactive are the calls of the source. Unless noted, calls come from the whole dose curve; as a rule, active = well fitted curve in the direction sought with a large enough effect in the repeat runs; inconclusive = weak or mixed curves; inactive = no such curve, though single readings can be large; an effect the other way counts as inactive or inconclusive.
Key:
[1] = molecular target: Retinoic acid receptor RXR-alpha (Homo sapiens) (UniProt P19793); assay: qHTS assay to identify small molecule agonists of the RXR signaling pathway (AID 1159527; calls by dose curve; note: nearly all actives have a fitted effect of over 35% in size)
Summary of the method: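 GeneBLAzer RXR-alpha-UAS-bla HEK 293T cells in 2% charcoal-stripped FBS medium were exposed to compounds for 16 hr at 37 C in agonist mode. Beta-lactamase reporter read as 460/530 nm FRET ratio after 2 hr substrate loading.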

[2] = qHTS assay to identify small molecule agonists of the RXR signaling pathway - cell viability counter screen (AID 1159529); note: series mostly up to about 77 µM; nearly all actives have a fitted effect of over 50% in size
Summary of the method: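 RXR-alpha-UAS-bla HEK 293T cells in medium with 2% charcoal-stripped FBS were pre-incubated 5 hr, then compound-treated 16 hr at 37 C. Viability was read by CellTiter-Glo luminescence in the same wells as the beta-lactamase assay, with tetraoctyl ammonium bromide as positive control.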

[3] = qHTS assay to identify small molecule antagonists of the retinoid acid receptor (RAR) signaling pathway - cell viability counter screen (AID 1159551); note: nearly all actives have a fitted effect of over 35% in size
Summary of the method: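 Cytotoxicity counter screen: ATP content quantified by CellTiter-Glo luminescence in C3RL4 cells treated 6 hr at 37 C with compound and retinol (1 uM final). Cells plated at 1,000/well and cultured overnight before dosing.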

[4] = qHTS assay to identify small molecule antagonists of the retinoic acid receptor (RAR) signaling pathway (AID 1159552; note: nearly all actives have a fitted effect of over 50% in size)
Summary of the method: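 Retinol signaling pathway inhibitors screened in C3RL4 RARE-luciferase reporter cells seeded overnight at 37 C, then compounds added with 1 uM (final) retinol as pathway substrate. After 6 hr at 37 C, luciferase luminescence read after 30 min at room temperature.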

[5] = qHTS assay to identify small molecule agonists of the retinoic acid receptor (RAR) signaling pathway (AID 1159553)
Summary of the method: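 Luminescence was measured 30 min after luciferase reagent addition at room temperature. Before that, C3RL4 reporter cells (1,000 per well, plated overnight) were treated with compound for 6 hr at 37 C and 5% CO2.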

[6] = qHTS assay to identify small molecule antagonists of the estrogen related receptor (ERR) signaling pathway from Tox21 library - cell viability counter screen (AID 1224834); note: nearly all actives have a fitted effect of over 30% in size
Summary of the method: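 CellTiter-Fluor fluorescence, read after 30 min at 37 C, measures viability of ERR cells. Cells plated at 2,000/well and incubated 6 h before pin-tool compound addition, then exposed 17.5 hours at 37 C.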

[7] = molecular target: Luciferin 4-monooxygenase (Photinus pyralis) (UniProt P08659); assay: qHTS assay to identify small molecule inhibitors of firefly luciferase (AID 1224835); note: series mostly up to about 120 µM; nearly all actives have a fitted effect of over 25% in size
Summary of the method: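 Inhibition of purified Photinus luciferase is measured by luminescence. Substrate levels (D-luciferin, ATP) sit at their KM values. Each compound is tested in a concentration series.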

[8] = qHTS assay to identify small molecule agonists of the constitutive androstane receptor (CAR) signaling pathway - cell viability counter screen (AID 1224836); note: series mostly up to about 92 µM; nearly all actives have a fitted effect of over 45% in size
Summary of the method: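 HepG2 cells stably carrying hCAR and a CYP2B6-2.2kb reporter; 15-concentration compounds plus PK11195 (final 0.75 uM), 23 hr at 37 C/5% CO2. Viability read by CellTiter-Fluor fluorescence.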

[9] = qHTS assay to identify small molecule antagonists of the constitutive androstane receptor (CAR) signaling pathway - cell viability counter screen (AID 1224837); note: series mostly up to about 92 µM; nearly all actives have a fitted effect of over 45% in size
Summary of the method: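 Cytotoxicity counter-screen: CellTiter-Fluor fluorescence after 23 h compound exposure (15-point qHTS) in double-stable HepG2-CYP2B6-hCAR cells, with 50 nM CITCO added.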

[10] = molecular target: Nuclear receptor subfamily 1 group I member 3 (Homo sapiens) (UniProt Q14994); assay: qHTS assay to identify small molecule antagonists of the constitutive androstane receptor (CAR) signaling pathway (AID 1224838);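 note: HepG2 cells stably expressing hCAR with CYP2B6 luciferase reporter stimulated by CITCO; nearly all actives have a fitted effect of over 40% in size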
Summary of the method: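 Antagonism measured as luciferase signal (ONE-Glo, 30 min, room temperature) in CAR-stimulated cells: HepG2-CYP2B6-hCAR double-stable line exposed 24 hr at 37 C to compound in a 15-point series plus 50 nM CITCO.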

[11] = molecular target: Nuclear receptor subfamily 1 group I member 3 (Homo sapiens) (UniProt Q14994); assay: qHTS assay to identify small molecule agonists of the constitutive androstane receptor (CAR) signaling pathway (AID 1224839);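 note: HepG2 cells stably carrying human CAR and a CYP2B6 luciferase reporter; series mostly up to about 92 µM; nearly all actives have a fitted effect of over 15% in size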
Summary of the method: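 HepG2 cells stably co-transfected with hCAR and a CYP2B6-2.2kb luciferase reporter; compounds at 15 concentrations with 0.75 uM PK11195 present. After 24 hr at 37 C, luciferase read by ONE-Glo luminescence.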

[12] = qHTS assay to identify small molecule antagonists of the estrogen related receptor signaling pathway with the pleiotropic PPARgamma coactivator (PGC) from Tox21 10K library (AID 1224841; call rule not given here; note: series mostly up to about 92 µM; actives are mostly falling curves and most rising ones were filed inactive; nearly all actives have a fitted effect of over 50% in size)
Summary of the method: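 Luminescence (One-Glo, 30 min at room temperature) after 18 h compound treatment at 37 C of PGC/ERR reporter cells plated at 2,000 cells/well and settled 6 h beforehand.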

[13] = qHTS assay to identify small molecule agonists of the estrogen related receptor signaling pathway with the pleiotropic PPARgamma coactivator (PGC) from Tox21 10K library (AID 1224842); note: nearly all actives have a fitted effect of over 15% in size
Summary of the method: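 Luminescence from One-Glo (30 min, room temperature) measured after PGC/ERR cells had 18 h at 37 C with pinned compound (23 nL in DMSO). Cells had been seeded at 2,000 per well and pre-incubated 6 h.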

[14] = qHTS assay to identify small molecule antagonists of the estrogen related receptor signaling pathway with the pleiotropic PPARgamma coactivator (PGC) from Tox21 10K library - cell viability counter screen (AID 1224840; active = well fitted cell-killing curve with a large enough effect in the repeat runs, not every such curve was filed as active; note: nearly all actives have a fitted effect of over 40% in size)
Summary of the method: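 Counter-screen for cytotoxicity: after 17.5 h compound exposure at 37 C, CellTiter-Fluor reagent added to PGC/ERR cells for 30 min and fluorescence read. Cells were seeded at 2,000 per well 6 h before dosing.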

[15] = qHTS assay to identify small molecule antagonists of the estrogen related receptor (ERR) signaling pathway - cell viability counter screen (AID 1224818);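 note: series mostly up to about 46 µM; viability measured after 17.5 h of compound exposure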
Summary of the method: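 Cytotoxicity counter screen: fluorescence from CellTiter-Fluor, added after 17.5 h compound exposure at 37 C and read 30 min later. ERR cell line seeded at 2,000 cells/well, preincubated 6 h before dosing.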

[16] = qHTS assay to identify small molecule antagonists of the estrogen related receptor signaling pathway with the pleiotropic PPARgamma coactivator (PGC) cell viability counter screen (AID 1224822; note: series mostly up to about 46 µM)
Summary of the method: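 Viability counter-screen read by fluorescence intensity after 30 min with CellTiter-Fluor at 37 C; PGC/ERR reporter cells were exposed to compounds for 17.5 h at 37 C following a 6 h preincubation.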

Measured: Potency

Chain of Luciferin 4-monooxygenase (Photinus pyralis) (P08659 whole entry, looked up): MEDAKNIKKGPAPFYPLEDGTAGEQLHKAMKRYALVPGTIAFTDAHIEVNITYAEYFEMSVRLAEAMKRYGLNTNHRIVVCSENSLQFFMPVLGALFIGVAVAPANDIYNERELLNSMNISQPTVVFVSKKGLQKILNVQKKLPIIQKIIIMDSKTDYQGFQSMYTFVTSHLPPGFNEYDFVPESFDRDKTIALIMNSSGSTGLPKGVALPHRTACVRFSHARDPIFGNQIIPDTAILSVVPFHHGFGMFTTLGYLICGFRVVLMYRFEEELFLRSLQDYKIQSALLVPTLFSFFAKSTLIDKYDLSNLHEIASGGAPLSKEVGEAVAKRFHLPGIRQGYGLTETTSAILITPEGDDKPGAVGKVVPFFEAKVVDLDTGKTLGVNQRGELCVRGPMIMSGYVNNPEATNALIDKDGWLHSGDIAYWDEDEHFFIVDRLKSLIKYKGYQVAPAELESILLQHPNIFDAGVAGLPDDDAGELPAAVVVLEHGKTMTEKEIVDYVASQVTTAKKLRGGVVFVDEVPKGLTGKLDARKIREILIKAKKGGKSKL
Chain of Nuclear receptor subfamily 1 group I member 3 (Homo sapiens) (Q14994 whole entry, looked up): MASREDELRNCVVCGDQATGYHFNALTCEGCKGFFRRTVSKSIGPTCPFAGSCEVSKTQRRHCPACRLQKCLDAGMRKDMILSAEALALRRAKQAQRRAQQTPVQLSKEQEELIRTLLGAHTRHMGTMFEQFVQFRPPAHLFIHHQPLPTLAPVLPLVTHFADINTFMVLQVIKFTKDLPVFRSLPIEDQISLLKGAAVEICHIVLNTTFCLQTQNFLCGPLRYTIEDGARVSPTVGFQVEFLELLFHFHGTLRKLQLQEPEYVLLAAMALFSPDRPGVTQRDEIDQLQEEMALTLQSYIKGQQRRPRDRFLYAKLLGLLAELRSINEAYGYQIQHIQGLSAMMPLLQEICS
Chain of Retinoic acid receptor RXR-alpha (Homo sapiens) (P19793 whole entry, looked up): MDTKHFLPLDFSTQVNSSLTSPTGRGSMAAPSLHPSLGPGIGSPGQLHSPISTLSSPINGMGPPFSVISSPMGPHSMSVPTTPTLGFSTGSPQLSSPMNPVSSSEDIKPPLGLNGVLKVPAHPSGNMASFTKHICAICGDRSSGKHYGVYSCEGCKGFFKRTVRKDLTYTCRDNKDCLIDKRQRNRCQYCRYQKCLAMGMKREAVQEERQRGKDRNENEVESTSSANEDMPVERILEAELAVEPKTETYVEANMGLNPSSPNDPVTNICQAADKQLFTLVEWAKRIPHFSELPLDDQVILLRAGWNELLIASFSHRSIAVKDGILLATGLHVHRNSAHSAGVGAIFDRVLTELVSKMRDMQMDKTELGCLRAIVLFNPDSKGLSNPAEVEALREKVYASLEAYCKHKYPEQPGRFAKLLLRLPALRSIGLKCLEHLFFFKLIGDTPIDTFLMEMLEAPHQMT

NS(=O)(=O)c1cc(C(=O)O)cc(N2CCCC2)c1Oc1ccccc1
not listed: [14] | [15] | [16]
inactive: all other assays above

C=CCOCC(CC)(CO)COCC=C
not listed: [7] | [13] | [15] | [16]
inactive: all other assays above

CCCCC/C=C\CCC=O
not listed: [7] | [12] | [13] | [15] | [16]
inactive: all other assays above

O=C(O)CCCc1ccccc1
not listed: [13] | [14] | [15] | [16]
inactive: all other assays above

NS(=O)(=O)c1cc(C(=O)NN2C[C@H]3[C@H]4CCC(C4)[C@H]3C2)ccc1Cl
not listed: [14] | [15] | [16]
inactive: all other assays above

CC(C)(C)c1nnc(NS(=O)(=O)c2ccccc2)s1
not listed: [7] | [13] | [15] | [16]
inactive: all other assays above

CCOC(=O)[C@H](CCc1ccccc1)N[C@@H](C)C(=O)N1[C@H](C(=O)O)C[C@@H]2CCC[C@@H]21
not listed: [13] | [14] | [15] | [16]
inactive: all other assays above

CC(C)c1cc2c(cc1S(=O)(=O)O)[C@@]1(C)CCC[C@@](C)(C(=O)O)[C@@H]1CC2
not listed: [14] | [15] | [16]
inactive: all other assays above

CN1CCN(c2cc3c(cc2F)c(=O)c(C(=O)O)cn3-c2ccc(F)cc2)CC1
not listed: [15] | [16]
inactive: all other assays above

FC(F)OC(Cl)C(F)(F)F (stereo not drawn)
not listed: [14] | [15] | [16]
inactive: all other assays above

C=COCC1CCC(CO)CC1 (stereo not drawn)
not listed: [15] | [16]
inactive: all other assays above

c1ccc(CC2=NCCN2)cc1
not listed: [15] | [16]
inactive: all other assays above

C[C@@H]1CCN(C(=O)[C@H](CCCN=C(N)N)NS(=O)(=O)c2cccc3c2NC[C@H](C)C3)[C@@H](C(=O)O)C1
not listed: [14] | [15] | [16]
inactive: all other assays above

NS(=O)(=O)c1ccc(C(=O)O)cc1
not listed: [7] | [13] | [15] | [16]
inactive: all other assays above

Cn1cc(S(C)=O)c(=O)c2ccc(F)cc21 (stereo not drawn)
not listed: [14] | [15] | [16]
inactive: all other assays above

CC/C=C\CCOC(C)=O
not listed: [7] | [13] | [15] | [16]
inactive: all other assays above

CCOC(=O)c1c(C)n(C)c2ccc(O)cc12
not listed: [7] | [13] | [15] | [16]
inactive: all other assays above

O=C(c1ccccc1)C1CCCCC1
not listed: [7] | [13] | [15] | [16]
inactive: all other assays above

c1ccc([C@H]2CN3CCSC3=N2)cc1
not listed: [5] | [12] | [13]
inactive: all other assays above

CC/C=C\CC/C=C/CO
not listed: [7] | [15] | [16]
inactive: all other assays above
